Source: PubChem BioAssay
PGK inhibitor: qHTS Assay to Find Inhibitors of Phosphoglycerate Kinase | Potency, µM (highest dose often 57.5 µM), for the others: at the top dose activity change, negative = inhibition, hits mostly inhibitors | Phosphoglycerate kinase, glycosomal (Trypanosoma brucei brucei), P07378 | PGK/GAPDH coupled, Kinase-Glo luminescence, 60 min | actives 0.043% (n = 380,000); also: nearly all actives have a fitted effect of over 60% in size
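Recombinant glycosomal PGK reaction used 1,3-bisphosphoglycerate generated in-well by GAPDH (100nM final) in 100mM TEA pH 7.6, 5mM MgCl2, 0.01% Tween-20. After 60 minutes at room temperature, ATP was read by Kinase-Glo Plus luminescence end-point.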
Pin1 inhibitor: qHTS Assay to Find Inhibitors of Pin1 | Pin1 FP peptide displacement, HiFluor488, 10 min | Potency, µM (series often up to 115 µM), for the others: at the top dose activity, negative = inhibition, actives largely listed as inhibitors | Peptidyl-prolyl cis-trans isomerase NIMA-interacting 1 (Homo sapiens), Q13526 | actives 0.009% (n = 390,000); active = well fitted inhibition curve with a large enough effect in the polarisation, with a control signal flat, not every such curve was filed as active; inconclusive = small, poorly fitted or top-dose-only effect, or effect the other way, or a change in a side signal; inactive = no such curve, though single readings can be large or run the other way; the % refers to the polarisation
GLS inh: qHTS for Inhibitors of Glutaminase (GLS). GLS enzymatic activity, qHTS titration. actives 0.21% (n = 410,000). AID 624170, 2012. Potency, µM (highest dose often 45.5 µM), inactives show top-dose activity change, negative = inhibition, usual class: inhibitors. Glutaminase kidney isoform, mitochondrial (Homo sapiens), O94925
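Enzyme dispensed in phosphate buffer (45 mM, pH 8.2, 0.02% Tween-20), compounds pinned in, then 1 mM L-glutamine solution and the glutamate oxidase–HRP–Amplex Red mix added; fluorescence read immediately and again after 30 min at room temperature.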
VDR inhibitor: Inhibitors of the vitamin D receptor (VDR): qHTS. Vitamin D3 receptor (Homo sapiens), P11473. VDR-SRC2-3 peptide fluorescence polarization, 2 h. Potency, µM, inactives show max response, negative = inhibition, usual class: inhibitors. actives 0.93% (n = 400,000). AID 504847, 2011
Target sequence (P11473 whole entry, looked up): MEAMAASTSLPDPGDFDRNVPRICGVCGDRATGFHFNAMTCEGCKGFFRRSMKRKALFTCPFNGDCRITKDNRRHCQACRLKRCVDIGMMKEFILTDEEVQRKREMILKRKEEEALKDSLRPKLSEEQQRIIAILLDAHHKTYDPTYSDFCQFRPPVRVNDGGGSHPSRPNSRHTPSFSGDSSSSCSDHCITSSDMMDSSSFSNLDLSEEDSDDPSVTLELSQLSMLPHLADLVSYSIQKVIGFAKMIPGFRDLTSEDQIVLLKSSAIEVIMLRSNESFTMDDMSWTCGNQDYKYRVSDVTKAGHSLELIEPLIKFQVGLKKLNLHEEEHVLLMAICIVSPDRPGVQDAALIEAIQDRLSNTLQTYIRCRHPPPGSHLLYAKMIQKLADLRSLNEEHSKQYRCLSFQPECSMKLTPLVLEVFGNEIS
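FP read-out; VDR + SRC2-3 coactivator peptide; 23 nl compound by pintool; 2 h RT incubation; reagents held at 4 deg C, protected from light.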
Tb PFK block: qHTS Assay to Find Inhibitors of T. brucei phosphofructokinase. ATP-dependent 6-phosphofructokinase (Trypanosoma brucei brucei), O15648. T. brucei PFK, ADP-Glo luminescence. Potency, µM (series often up to 57.5 µM), inactives show at the top dose activity, negative = inhibition, most hits filed as inhibitors. actives 0.17% (n = 330,000). AID 485367, 2010;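 also: 0% = uninhibited 1x PFK enzyme wells and -100% = no-enzyme wells; nearly all actives have a fitted effect of over 60% in size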
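Compounds were pin-transferred as a titration series up to 57 uM into substrate buffer (0.5 mM F6P, 0.1 mM ATP, pH 8.0), then 1.25 nM PFK was added and reactions ran 45 min before ADP-Glo detection.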
Starred values were filed as active, the others as inactive; i = inactive; u = inconclusive; x = not tested or not shown; [ ] = dose if it differs, or a comment. Compounds with a hit are over-represented: about 1.1% of the library has one in this group of screens. Unless noted, calls follow the shape of the dose curve; as a rule, active = well fitted curve in the direction sought with a large enough effect; inconclusive = small, poorly fitted or top-dose-only effect, or another doubt; inactive = no such curve, though single readings can be large; an effect the other way counts as inactive or inconclusive. Unless noted, % is scaled to controls: 0 for no effect and ±100 for the full control effect; potency is read from the fitted curve at half-maximal effect.

SMILES	PGK inhibitor	Pin1 inhibitor	GLS inh	VDR inhibitor	Tb PFK block
COC(=O)[C@@]1(C)[C@H]2C(=O)N(Cc3ccccc3)C(=O)[C@H]2[C@H]2CN=C(SCC(=O)c3ccccc3)N21	-1%	2%	12%	20µM*	-1%
CC(=O)c1cccc(N(C(=O)Cn2nnc3ccccc32)C(C(=O)NCc2ccccc2)c2ccc(F)cc2)c1 (stereo unspecified)	i	5%	-5%	1%	x
COc1ccc(S(=O)(=O)Nc2ccc3c(c2)CCC3)cc1	9%	5%	-23%	45µM*	5%
CSc1ccccc1C(=O)Nc1ccccc1C(=O)NC(C)C	7%	-2%	32µM*	79µM*	0%
CCOC(=O)Oc1ccc(/C=C2\N=C(C)OC2=O)cc1	i	-5%	u	20µM*	-3%
CC(=O)Nc1ccc(-c2ccnc3c2CC(C(=O)Nc2cccc(N(C)C)c2)O3)cc1 (stereo unspecified)	x	x	23%	x	x
C=CCn1c(SC(F)F)nc2scc(-c3ccco3)c2c1=O	-2%	-3%	5%	u	1%
COc1ccc(OC)c(-c2csc(NC(=O)COC(=O)c3ccc(NC(=O)CC#N)cc3)n2)c1	u	-3%	-7%	14%	21µM*
CCCCN1C(=O)C2ON(c3ccccc3C)C(c3ccco3)C2C1=O (stereo unspecified)	-5%[11.5 µM]	u	-2%	-5%	-5%
CC(C)[C@@H](CC(=O)N[C@@H]1CCNC[C@H]1C(=O)N[C@H](CC(=O)N[C@@H](CCC(=O)O)CC(=O)O)Cc1c[nH]c2ccccc12)NC(=O)C[C@H](Cc1ccccc1)NC(=O)[C@@H]1CCCC[C@H]1N	x	x	x	-2%	x
COc1ccc(-c2oc3ncn4nc(COc5cccc(C)c5C)nc4c3c2-c2ccc(OC)cc2)cc1	-1%	2%	-9%	-29%	x
Cc1ccc2c(c1)c1c(c(=O)n(-c3ccccc3)c(=O)n1CC(=O)NCCC1=CCCCC1)n2C	-8%	-1%	1%	7%	x
CCCCCC(=O)N1C[C@@H](O)[C@H](n2cc(COC(=O)c3ccccc3)nn2)C[C@@H]1c1ccccc1	-9%	x	-1%	x	x
CCOc1ccc(-c2nc3c(C#N)c[nH]n3c2NC2CCCC2)cc1	4%	10%	14µM*	2%	x
O=C(Nc1ccccc1)C1=C(c2ccccc2)S(=O)(=O)CCS1(=O)=O	-4%	-14%	3%	22µM*	u
O=c1[nH]cnc2c1ncn2[C@H]1C[C@H](O)[C@@H](CO)O1	x	7%	x	u	x
CCCCC1(C)OC(=O)C(=Cc2ccc(-c3ccc(Cl)c(C(=O)O)c3)o2)C(=O)O1 (stereo unspecified)	-1%	x	u	22µM*	-1%
O=[N+]([O-])c1ccc(Nc2ccccc2)c2nonc12	-7%	48%	4%	3%	-5%
CC(NC(=O)/C(C#N)=C/c1ccco1)c1ccccc1 (stereo unspecified)	-5%	0%	-2%	-12%	2%
CN1CCC(=NNC(=O)C(=O)Nc2cccc(Br)c2)CC1	9%	-1%	u	71µM*	-2%
O=[N+]([O-])c1ccc(NC(=S)NCCc2ccccc2)cc1	-3%	19%	-8%	-14%	-11%
N#CCCCS(=O)(=O)c1nnnn1-c1ccc(F)cc1Br	x	x	x	45µM*	x
Cc1cc(C)nc(N/N=C/C2=C(N3CCOCC3)C(=C/c3ccccc3)/CC2)n1	i	10%	19%	-10%	1%
O=C(O)c1ccc(S(=O)(=O)c2ccc3c(c2)C(=O)N(NC(=O)c2ccc(O)cc2)C3=O)cc1	7%	-5%	1%	-2%	-1%
O=C1SC(SC(=Nc2ccccc2)Nc2ccccc2)C(=O)N1c1ccccc1 (stereo unspecified)	6%	1%	-1%	89µM*	-3%
Cn1c(N2CCN(c3ccccn3)CC2)nc2c1c(=O)n(Cc1ccc(Cl)cc1)c(=O)n2C	-3%	-6%	u	13%	1%
CNc1ccc(Br)cc(C(=O)/C=C/c2ccc(OC)cc2OC)c1=O	-7%	9%	4%	u	-2%
C[C@@H]1Cn2cnc(C(=O)N[C@@H](Cc3c[nH]c4ccccc34)C(=O)OC(C)(C)C)c2C(=O)N1	-7%	x	2%	x	x
